Reference: PubChem BioAssay (NCI)
The panel holds about 79,000 compounds, 15% with a hit somewhere; the sample as a whole holds those more often. Activity calls are given as the source filed them. Cut-off read from the data, not from the text of the source: active = growth inhibition above about 70%; inactive = the rest.

Experiments:
[1] = NCI Yeast Anticancer Drug Screen. Data for the rad50 strain (AID 155);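 note: 0% = growth of vehicle-only cultures of the same strain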; details: S. cerevisiae rad50 strain growth inhibition; at 50.0 µM; active compounds read high
Outline: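 Yeast carrying a defined DNA repair defect were exposed to test compounds, and growth was compared with vehicle-treated controls to give percent inhibition.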

[2] = NCI Yeast Anticancer Drug Screen. Data for the mec2-1 strain (AID 157); details: S. cerevisiae mec2-1 strain, at 50.0 µM, active compounds read high
Outline: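 Each compound was tested on mec2-1 yeast, a strain altered in DNA damage repair or cell cycle control. Growth inhibition is reported relative to vehicle.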

[3] = NCI Yeast Anticancer Drug Screen. Data for the sgs1 mgt1 strain (AID 161);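 note: 0% = growth of cultures given vehicle only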; details: S. cerevisiae sgs1 mgt1 strain, at 50.0 µM, active compounds read high
Outline: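 Genetically altered yeast, compound exposure, growth inhibition relative to vehicle.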

[4] = NCI Yeast Anticancer Drug Screen. Data for the cln2 rad14 strain (AID 165);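 note: 0% = growth equal to vehicle treated cultures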; details: S. cerevisiae cln2 rad14 strain, at 50.0 µM, active compounds read high
Outline: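 Test compounds were added to cln2 rad14 yeast cultures; inhibition of growth was then determined by comparison with vehicle treatment.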

[5] = NCI Yeast Anticancer Drug Screen. Data for the bub3 strain (AID 167); details: S. cerevisiae bub3 mutant strain, at 50.0 µM, active compounds read high
Outline: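 Compounds were applied to a genetically altered yeast strain carrying a cell-cycle control defect. Growth inhibition was scored against vehicle-treated controls.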

[6] = NCI Yeast Anticancer Drug Screen. Data for the mlh1 rad18 strain (AID 175); details: S. cerevisiae mlh1 rad18 strain growth inhibition; at 50.0 µM; active compounds read high
Outline: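 Inhibition values reflect reduced growth of mutant yeast versus vehicle-treated controls following compound exposure; the mutations affect DNA damage repair.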

Measured: growth inhibition

Nc1ccc(N)c(C(=O)O)c1
inactive: [1] -9.35% | [2] 15.1% | [3] 1.1% | [4] -2.5% | [5] -12.6% | [6] -8.9%

N/N=C/c1ccc2ccccc2n1
inactive: [1] -14.4% | [2] -12.6% | [3] -17.4% | [4] -1.75% | [5] 12.6% | [6] -19.6%

CSc1ncc(C=O)n1Cc1ccccc1
inactive: [1] -4.35% | [2] 6.7% | [3] 0.3% | [4] -34.5% | [5] 2.15% | [6] 5.6%

CC1(C)CC2(CC3(C1)SCCS3)SCCS2
inactive: [1] -11.2% | [2] -5.25% | [3] -8.8% | [4] 5.45% | [5] -5.8% | [6] 1.35%

COc1ccc2c(c1)C1(C)CCCC(C)C1=CC2=O (configuration not stated)
inactive: [4] 28.1%
active: [1] 84% | [2] 78.3% | [3] 82.8% | [5] 87.8% | [6] 85%

CCOc1ccc(N(O)C(C)=O)cc1
inactive: [1] 1.9% | [2] -10.4% | [3] 3% | [4] -43.4% | [5] -8.75% | [6] 0%

CCCCCCCC/C=C/CCCCCCCC(=O)N(CCOC(=O)C(C)(C)C)CCOC(=O)C(C)(C)C
inactive: [1] 37.5% | [2] 9.5% | [3] 25.6% | [4] 24.2% | [5] -2.45% | [6] 39.2%

O=C(O)C1=CN=C(C(=O)O)NN1
inactive: [1] -24.4% | [2] -23.2% | [3] -28.8% | [4] 19.5% | [5] -4.15% | [6] -34.5%

COc1ccc(N2C(=O)CCC2=O)cc1
inactive: [1] -7.8% | [2] 0.25% | [3] -7.7% | [4] -6.15% | [5] -9.9% | [6] 4.9%

OCCCc1ccccc1
inactive: [1] -0.1% | [2] -1.65% | [3] -2.55% | [4] -13.2% | [5] 3.25% | [6] -3.7%

CC(C)c1cccc(C(C)C)c1NC1=CC(=O)C(=O)c2ccccc21
inactive: [1] -7.25% | [2] 14.4% | [3] -16.8% | [4] -0.2% | [5] 4.85% | [6] -7.85%

OC1COC(O)(CNCCc2c[nH]c3ccc(OCc4ccccc4)cc23)C(O)C1O (configuration not stated)
inactive: [1] -25.5% | [2] 7.25% | [3] -18.2% | [4] -49.7% | [5] -20.7% | [6] 19.1%

CC(C)N(C(=S)/N=C1/SC(C)S(=O)(=O)N1C)C(C)C (configuration not stated)
inactive: [1] -4.95% | [2] 13.6% | [3] -5.95% | [4] -4.5% | [5] -10.8% | [6] 5.45%

C=C(C)C(=O)OCC(CC)(COC(=O)C(=C)C)COC(=O)C(=C)C
inactive: [1] -9.25% | [2] -19.6% | [3] 8.35% | [4] -2.05% | [5] 18.6% | [6] 0%

CS(=O)(=O)OCCCCCCCCCOS(C)(=O)=O
inactive: [1] -10.9% | [2] -26.1% | [3] -3.6% | [4] -0.05% | [5] -18.8% | [6] -12.3%

Cn1c(=O)c2[nH]c(N(CCO)CCO)nc2n(C)c1=O
inactive: [1] 7.75% | [2] 9.95% | [3] 23.9% | [4] 21.9% | [5] -2.3% | [6] 15.1%

CC1(C)CC2=C(Sc3ccccc3N2)C(=O)C1C(=O)C(=O)Nc1cc(Cl)ccc1Cl (configuration not stated)
inactive: [1] -1.3% | [2] -6.95% | [3] -6.85% | [4] -28.3% | [5] -0.25% | [6] -9.55%

CCOC(=O)C1CC1c1ccccc1 (configuration not stated)
inactive: [1] 6.1% | [2] -7.9% | [3] -0.25% | [4] -8.65% | [5] -3.6% | [6] 8.5%

COc1ccc(N=c2nc3n4c(c(Br)cc(Br)c4n2)NC(C(Br)(Br)Br)=N3)cc1
inactive: [1] 1.7% | [2] 1.2% | [3] 6.25% | [4] -15.3% | [5] 4.35% | [6] 41.1%

COc1ccc(/C=N/Nc2nc3ccccc3s2)cc1
inactive: [1] 7.9% | [2] -3.15% | [3] -3.15% | [4] -41.4% | [5] 1% | [6] 25.6%

CN(C)CC(CN(C)C)C(=O)O
inactive: [1] -0.2% | [2] 2.75% | [3] -13.3% | [4] 22% | [5] -6.25% | [6] -15.7%

COc1cc2oc3cc(=O)cc4oc(-c5ccccc5)cc(c2c2c1CCC(c1ccccc1)O2)c43 (configuration not stated)
inactive: [1] 6.75% | [2] 7.9% | [3] -17.4% | [4] 3.6% | [5] -8.7% | [6] -10.2%

CCOC(=O)n1oc2ccc(Br)cc2c1=O
active: [3] 76.2%
inactive: [1] 53.3% | [2] 58% | [4] 45% | [5] 61.6% | [6] 64.5%

C=CCCCC1CCCNC1=O (configuration not stated)
inactive: [1] 5.05% | [2] 10.2% | [3] -8.2% | [4] 8.1% | [5] 4.05% | [6] 0.45%

Cc1cc(Cl)ccc1NC(=O)C1C(=O)C(=O)N(c2ccc(Cl)cc2C)C1=O (configuration not stated)
inactive: [1] 7.4% | [2] -2.3% | [3] 14.8% | [4] 13.4% | [5] -18.2% | [6] 17.2%

Cc1c(C)c(CC(=O)N2CC2)c(C)c(C)c1CC(=O)N1CC1
inactive: [1] -23.4% | [2] 9.75% | [3] -3.9% | [4] -26.1% | [5] 2.65% | [6] -36.2%

O=C(O)c1cc(Nc2nc(Cl)nc(Cl)n2)ccc1-c1c2ccc(=O)cc-2oc2cc(O)ccc12
inactive: [1] 37.2% | [2] 21.3% | [3] 22.7% | [4] 10% | [5] -1.15% | [6] 49.5%

CSc1nc(C)cc(N(C)c2ccccc2)n1
inactive: [1] -5.9% | [2] 0.25% | [3] 8.85% | [4] -8.9% | [5] -18.2% | [6] 14.6%

CC(C)[C@H]1CC[C@@](C)(C(=O)O)C1
inactive: [1] 12.4% | [2] 7.5% | [3] 15.2% | [4] 5.8% | [5] 23.4% | [6] 16.4%

CC1(C)C(=O)CCC2(C)C(OC(=O)c3ccc(C(=O)O)cc3)CCCC12 (configuration not stated)
inactive: [1] -2% | [2] 37.5% | [3] 30.1% | [4] -15.4% | [5] 20.2% | [6] 18.4%

Cc1ccc(S(=O)(=O)CCN2CCCC2)cc1
inactive: [1] -3.85% | [2] -14.7% | [3] -5.6% | [4] -47.2% | [5] 7.95% | [6] -9.55%

COC(=O)/C=C/c1ccc(OC(C)=O)c(OC)c1
inactive: [1] -1.9% | [2] 3.55% | [3] -13.6% | [4] -19.1% | [5] 16.6% | [6] -4.9%

COC(=O)/C=C1/Nc2c(N)nc(N)nc2NC1=O
inactive: [1] 15.1% | [2] 8.2% | [3] 5.95% | [4] -2.1% | [5] -0.9% | [6] 3.15%

CC(C)/C=C(/CC(C)C)C(CCC(=O)Nc1ccccc1)C(=O)Nc1ccccc1 (configuration not stated)
inactive: [1] 7.9% | [2] 27.7% | [3] 4.1% | [4] 10% | [5] 1.8% | [6] 35.2%

O=C(O)C1(NO)CCCCC1
inactive: [1] -6.9% | [2] 6.7% | [3] -11.8% | [4] -9% | [5] -12.6% | [6] -5.4%

NC(=O)N1CCCCN1C(N)=O
inactive: [1] 9.9% | [2] -7.95% | [3] -1.6% | [4] -55% | [5] 6.75% | [6] -4.65%

O=c1[nH]ncc2ccccc12
inactive: [1] -3.1% | [2] -16.2% | [3] -3.95% | [4] -53.5% | [5] -4.75% | [6] -2.45%

COc1ccc(C2OC(=O)C(=O)C2=O)cc1OC (configuration not stated)
inactive: [1] -25.9% | [2] -25.4% | [3] -8.45% | [4] -17.4% | [5] 8.7% | [6] -8.65%

Cc1cc2c(c(C(N)=O)c1C)-c1cccc(Cl)c1C2=O
inactive: [1] 13.1% | [2] 12.2% | [3] 9.7% | [4] 11% | [5] 1.35% | [6] -1.3%

COC(=O)NC1C(=O)CCC(=O)C1C(N)=O (configuration not stated)
inactive: [1] -23.4% | [2] -7.65% | [3] -17.4% | [4] -17.5% | [5] -0.3% | [6] -12.4%

NC(=O)Cc1ccccn1
inactive: [1] 5.05% | [2] -2.6% | [3] 2.95% | [4] -8.15% | [5] 5.25% | [6] 1.4%

Cc1cc(Br)ccc1N=c1scc(-c2ccc(Cl)cc2)n1C
inactive: [1] -22.2% | [2] -27.6% | [3] 4.45% | [4] 0.1% | [5] 16.1% | [6] 15.1%
